Drawing on article PMC12136788, this text covers binding signal for 22 molecules.

First the molecules themselves.
B1: chr5:113014749:113014850:+|3pUTR|ENSG00000172795|msi1|total|mutant (ssRNA)
RNA: GGGAGUUCUACAGUCCGACGAUCUAAAAAUCCUUUUUUACAGUGGUAUCCACAAAAUACUUCUCUGCUUAUAAAUGUUAUUGCCGAAAUCUUUAUUCUGUGCCGGCCGCCUAUUUAAUUGGGUUCCACUGAACCUCAUGGGACCAACAGAGGAUUGAGCAUCA
B2: chrX:51682015:51682831:-|CDS|ENSG00000283093|control|control|control (ssRNA)
RNA: GGGAGUUCUACAGUCCGACGAUCCAGUGCCCCCGGGUCCAAGUCGGGGUCGGGAGCCACGCGGCGGCCAAGAGGUGGCUGGGUAGGUGGCGACGGAAGCGCCGCUGGCGGCGGGUCCGGAAGGCGGGCCCCAGAGACCUGCUGCAACAGAGGAUUGAGCAUCA
B3: chr6:96891104:96891324:-|CDS|ENSG00000123545|unk|FALSE|unique (ssRNA)
RNA: GGGAGUUCUACAGUCCGACGAUCUAAUCAUAAGCUUUUCCCAGAAACCUGGACUGCUGAGAAAAUAAUGCAGGAAUACCAGUUAGAACAGAAAGAUGUGAAUUCUCUUCUUAAAUAUUUUGUUACUUUUGAAGUCGAAAUCUUCAACAGAGGAUUGAGCAUCA
B4: chr5:141515350:141515460:-|3pUTR|ENSG00000131504|msi1_unk|FALSE|overlapping (ssRNA)
RNA: GGGAGUUCUACAGUCCGACGAUCCUCAGCUUUCCAUCCCCAGCUAGGAAGAAAGAAUGGCACUCUUGGGCUUGGCCCAGAAUUAGAGUUAUUAGAGCAAGAGAGAGCUUAGGAAGCAUGAGGGCAACUAUAGUGAGGCCUUAUCAACAGAGGAUUGAGCAUCA
B5: chr7:127374855:127374969:-|CDS|ENSG00000048405|unk|FALSE|unique (ssRNA)
RNA: GGGAGUUCUACAGUCCGACGAUCCCUAGAAGCCAUAUAUCCAAGUGUGGACAAACGAGAAUAUAUUAUUAAGCUAGAACCCAUAGAAACUAAUCAAAAUGCAGUAUUUCAAUAUAUUUCGAGGACUGAUAAUCCUAUUGAAGUCAACAGAGGAUUGAGCAUCA
B6: chr6:39540002:39540221:-|CDS|ENSG00000164627|control|control|control (ssRNA)
RNA: GGGAGUUCUACAGUCCGACGAUCCCACUUGGCUGGCAUGGAUAGACGUGAAUUCAGACAGUCCCAGAGCCCACCCUUCCGCCUAGGAAACCCAGAAGAAGGUCAAAGAAUGCGACUAUCCUCAGCUCCCUCACAGGCCCAGGACAACAGAGGAUUGAGCAUCA
B7: chr5:111496093:111496242:-|3pUTR|ENSG00000164211|unk|FALSE|unique (ssRNA)
RNA: GGGAGUUCUACAGUCCGACGAUCUUUACAUGUAUAGUUAAAUAUUAAAAUUCAUCUCUUGCAGUUCAAUAAAAGCUAUAGUAUAGAUUUUAUUUUUAAGAAGUUUAUAUAAUUCUUUUGUGAACCAAUAUGUAAAACUAGAAUCAACAGAGGAUUGAGCAUCA
B8: chr12:100626600:100626701:+|3pUTR|ENSG00000139354|unk|FALSE|unique (ssRNA)
RNA: GGGAGUUCUACAGUCCGACGAUCAAUUUUAUCAUCAAGUAUUCCCUUAUAAAACCAAGUAACACUUCUUUAUCAGUAACUUUUAGAACUUAAAAGAAAGCAAAAAGUAAAUGGAAUUGUAGGCAAUUUAUGAAUCCUAGUAGACAACAGAGGAUUGAGCAUCA
B9: chr10:87746157:87746259:+|3pUTR|ENSG00000198682|unk|FALSE|unique (ssRNA)
RNA: GGGAGUUCUACAGUCCGACGAUCAACUGAAGACCAAAUCUUAGCAGGUAAAAGCAAUAUUCUUAUACAUUUCAUAAUAAAAUUAGCUCUAUGUAUUUUCUACUGCACCUGAGCAGGCAGGUCCCAGAUUUCUUAAGGCUUUGUCAACAGAGGAUUGAGCAUCA
B10: chr4:54297753:54297953:+|3pUTR|ENSG00000134853|msi1|FALSE|unique (ssRNA)
RNA: GGGAGUUCUACAGUCCGACGAUCUUUUUAUGAUGACAAUCAAAGCCGGCCUGAGAAACACUAUUUGUGACUUUUUAAACGAUUAGUGAUGUCCUUAAAAUGUGGUCUGCCAAUCUGUACAAAAUGGUCCUAUUUUUGUGAAGACAACAGAGGAUUGAGCAUCA
B11: chr17:21001410:21001511:-|3pUTR|ENSG00000124422|msi1_unk|FALSE|overlapping (ssRNA)
RNA: GGGAGUUCUACAGUCCGACGAUCUAGUACAACUUUUAGACACAGAAAUCUGAAUGACAUAUAUUGUUCUGUGUCAAGAAACUUAGAUUUUUUUUUUAACUAUUUAAAAACGUGAAACCUAUUCUUAGCUCACAGGCCAUGGAGCAACAGAGGAUUGAGCAUCA
B12: chr6:89631235:89631336:+|3pUTR|ENSG00000135299|msi1|FALSE|unique (ssRNA)
RNA: GGGAGUUCUACAGUCCGACGAUCUGAAGUUUGAAAGCUCAGAUUAAGCAAGCCAUGCCAAGAAACUGGACGAUGUGUAAGCCUAGACUCUAAAAUUCAAGAUGUGUGAAAUAAUAUAAGUCAAAAGCAAGAAAAACGUAAUCCCAACAGAGGAUUGAGCAUCA
B13: ENSG00000156687:stop:overlap|stop_codon|ENSG00000156687|stop_codon|NA|stop_codon (ssRNA)
RNA: GGGAGUUCUACAGUCCGACGAUCACAUUUCAGAAUCCCAGCUUGAUGAAGCCGACUUCAACUACAGCAGGCAAAAUGGACUCUAGUCCACUUCCUCCCAUGAGACAGAGUGAUGGCCAGCUUGGGGACAUUUGCUUUAAAUGGCAACAGAGGAUUGAGCAUCA
B14: chr3:120327094:120327202:-|3pUTR|ENSG00000163428|unk|FALSE|unique (ssRNA)
RNA: GGGAGUUCUACAGUCCGACGAUCGAAGAGAAGUCACCAAACACCUAGGGACAGUCCUAGGCCUAGAAAGCCCUUUAAAGUAAUAGUGAAUUGUUUUAAAAUUAAGUUAUUGAGUGGCCUACUGACUACCAUCCAAAAACCUUUCAACAGAGGAUUGAGCAUCA
B15: chr10:87814449:87814585:-|CDS|ENSG00000138138|unk|FALSE|bound_elsewhere (ssRNA)
RNA: GGGAGUUCUACAGUCCGACGAUCUUUAAUUUUCCGUUUGACAAUAUUUGGUGCAGUGACAUACUUUACUAUCAAAUGGAUGGUAGAUGCAAUUGAUCCAACCAGAAAGCAAAAAGUAGAAGCUCAGAAACAGGUAUGAUUGAACAACAGAGGAUUGAGCAUCA
B16: ENSG00000104805:stop:overlap|stop_codon|ENSG00000104805|stop_codon|NA|stop_codon (ssRNA)
RNA: GGGAGUUCUACAGUCCGACGAUCAGUUGAAGGAGGUGUGGGAGGAGCUGGAUGGACUGGACCCCAACAGCAUCCCAAAGUGCUAGGAUUACAGGCGUGAGUCACUGCGCCCGGCCUCGAAAGCCCUUUCUCUAUGGUGGAUCACAACAGAGGAUUGAGCAUCA
B17: chr2:45599705:45599806:-|CDS|ENSG00000068784|msi1|total|mutant (ssRNA)
RNA: GGGAGUUCUACAGUCCGACGAUCCUCAUAUGUUCUCUUUGUGGUUUGACCGAACCGCUCUGUGGCUAUUGCUGAUACUGCUUCCGAAGACAGAAAAAAUAAAUUGGAUACUGUACAGACUCUGAAAACAGCCAAGACAAAACACAACAGAGGAUUGAGCAUCA
B18: chr1:93365539:93365640:+|3pUTR|ENSG00000117505|unk|FALSE|unique (ssRNA)
RNA: GGGAGUUCUACAGUCCGACGAUCAGGAGGCAAAAUUGCACCCUGUUGAAAACCACCACCUUAGAUCAUCUAGGUUUUACUUUUAGGAUAAGACACUUGAGGGAAAGGCUGUGAAACUGAACCUCUGUUAGAAGCAACACACAGCAACAGAGGAUUGAGCAUCA
B19: chr2:171983412:171983537:+|3pUTR|ENSG00000128708|unk|total|mutant (ssRNA)
RNA: GGGAGUUCUACAGUCCGACGAUCUGAUGACUUUAAUUUUAAAAUCUUGUGACAUUUUGCUUAUACUAAAAGUUAUCUAUCUUCCGUUGAAUAUUUUCUUUUGGAGAGAUUGUAUAUUUUAAAAUACUGUUCCGAGUUUAUGAGCAACAGAGGAUUGAGCAUCA
B20: chr19:41330322:41331077:-|three_prime_utr|ENSG00000105329|control|control|control (ssRNA)
RNA: GGGAGUUCUACAGUCCGACGAUCGUCUGCACUAUUCCUUUGCCCGGCAUCAAGGCACAGGGGACCAGUGGGGAACACUACUGUAGUUAGAUCUAUUUAUUGAGCACCUUGGGCACUGUUGAAGUGCCUUACAUUAAUGAACUCCAACAGAGGAUUGAGCAUCA
B21: chr12:88196262:88196297:+|3pUTR|ENSG00000139324|msi1_unk|FALSE|overlapping (ssRNA)
RNA: GGGAGUUCUACAGUCCGACGAUCUGUAUACUUGUUUUUAACUUUAAAUGUAAUUUUUAAUCAGGUAAAGUUUGACACAUGUAUAGCUACAUACACACAUUUUUAAUGGUGCUCAUAUAUACUGUAUUUUUUGUUGUUUAGUUUCAACAGAGGAUUGAGCAUCA
B22: chr5:136976780:136976881:-|3pUTR|ENSG00000152377|msi1|FALSE|unique (ssRNA)
RNA: GGGAGUUCUACAGUCCGACGAUCCUUAAAUUAGCAUGUUCCAAUCCAGUCGGCAUUGCCUGAAUACAGUAGCAUCAUACCUAUAGUUGGUCUUAGAUAAGAAAUGAACUACUUGAUAUAGCAAAGUCCUUUGGCUUCGUAAAUCAACAGAGGAUUGAGCAUCA

The full ranking holds about 5,800 sequences; the median of “enrichment r” is about 0.68, and the highest 2% start at about 11. The sample as a whole holds a higher share of the highest values than the screen did.

This test addresses T1, UNK ZnF1-6 (called full-length) (human, UniProt Q9C0B0 30-357).
T1 sequence: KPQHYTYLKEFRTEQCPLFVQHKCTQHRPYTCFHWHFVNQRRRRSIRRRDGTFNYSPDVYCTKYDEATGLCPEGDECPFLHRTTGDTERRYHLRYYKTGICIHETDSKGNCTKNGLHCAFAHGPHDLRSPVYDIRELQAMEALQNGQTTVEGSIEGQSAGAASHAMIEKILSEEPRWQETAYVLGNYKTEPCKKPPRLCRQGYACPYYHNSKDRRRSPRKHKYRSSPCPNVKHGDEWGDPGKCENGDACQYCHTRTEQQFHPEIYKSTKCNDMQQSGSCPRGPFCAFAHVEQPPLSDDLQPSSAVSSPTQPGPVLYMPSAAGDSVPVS
Description: nsRBNS (natural sequence RNA bind-n-seq); RBNS binding buffer (assumed for nsRBNS): 25 mM Tris pH 7.5, 150 mM KCl, 3 mM MgCl2, 0.01% Triton X-100, 500 ug/ml BSA, 20 U/ml SUPERase-In, 4 C; UNK is unkempt and MSI1 is Musashi-1; names of the RNAs are library labels; protein concentration not given here; high values mean tight binding.
In turn, B1 returned a binding signal of 0.567 enrichment R. Turning to B2, the binding signal turned out to be 6.11 enrichment R.

With B3, the binding signal is 0.645 enrichment R. B4 displayed a binding signal of 13.3 enrichment R. In the case of B5, the binding signal worked out at 18.1 enrichment R. The molecule B6 returned a binding signal of 0.794 enrichment R. Under B7 stands 2.13 enrichment R. Under B8 stands 4.55 enrichment R; under B9, 18.7 enrichment R; under B10, 0.454 enrichment R.

Molecule B11 yielded a binding signal of 24.9 enrichment R. Under B12 stands 0.227 enrichment R. Under B13 stands 0.56 enrichment R. Under B14 stands 3.46 enrichment R. B15 registered a binding signal of 0.395 enrichment R.

The molecule B16 showed a binding signal of 0.682 enrichment R. Regarding B17, the binding signal is 0.362 enrichment R.

B18: the binding signal was 5.47 enrichment R. In turn, B19 registered a binding signal of 0.599 enrichment R. Under B20 stands 2.74 enrichment R; under B21, 3.56 enrichment R. Under B22 stands 8.89 enrichment R.
